From PubChem
ABHD5 PLIN5 PPI – inhibitors of human ABHD5-perilipin-5 interaction. AID 602281. Split G. princeps luciferase complementation, luminescence, 4 h. inhibition, % at 4 µM. Q00G26+Q8WTS1. 360,000 compounds, 0.78% hits;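 active means inhibition above the mean inhibition across every tested compound plus 3 SD, cut at about 22% in these data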;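 further: 0% = DMSO only wells and the 100% control is not disclosed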
Mdm2 MdmX PPI – inhibitors of human Mdm2/MdmX interaction; O15151+Q00987; SaOS-2 split-luciferase Mdm2/MdmX complementation, luminescence; inhibition, % at 8 µM; 330,000 compounds, 3% hits; AID 485346;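 active means inhibition of at least 50% at 8 µM in the primary screen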
Target sequence (O15151 whole entry, looked up): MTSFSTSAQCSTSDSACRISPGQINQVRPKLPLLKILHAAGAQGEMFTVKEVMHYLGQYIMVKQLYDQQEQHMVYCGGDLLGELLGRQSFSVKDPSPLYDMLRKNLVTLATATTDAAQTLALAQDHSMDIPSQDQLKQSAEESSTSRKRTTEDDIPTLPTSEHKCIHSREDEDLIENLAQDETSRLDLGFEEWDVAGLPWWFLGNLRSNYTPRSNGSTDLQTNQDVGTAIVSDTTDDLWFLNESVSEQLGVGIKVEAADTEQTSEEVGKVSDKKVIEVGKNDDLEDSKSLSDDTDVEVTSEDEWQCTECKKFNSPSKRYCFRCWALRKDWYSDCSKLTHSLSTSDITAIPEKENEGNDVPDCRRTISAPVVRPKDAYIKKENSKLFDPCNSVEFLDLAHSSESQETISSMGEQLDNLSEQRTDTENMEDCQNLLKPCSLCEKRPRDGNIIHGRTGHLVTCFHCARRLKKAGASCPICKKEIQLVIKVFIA
Target sequence (Q00987 whole entry, looked up): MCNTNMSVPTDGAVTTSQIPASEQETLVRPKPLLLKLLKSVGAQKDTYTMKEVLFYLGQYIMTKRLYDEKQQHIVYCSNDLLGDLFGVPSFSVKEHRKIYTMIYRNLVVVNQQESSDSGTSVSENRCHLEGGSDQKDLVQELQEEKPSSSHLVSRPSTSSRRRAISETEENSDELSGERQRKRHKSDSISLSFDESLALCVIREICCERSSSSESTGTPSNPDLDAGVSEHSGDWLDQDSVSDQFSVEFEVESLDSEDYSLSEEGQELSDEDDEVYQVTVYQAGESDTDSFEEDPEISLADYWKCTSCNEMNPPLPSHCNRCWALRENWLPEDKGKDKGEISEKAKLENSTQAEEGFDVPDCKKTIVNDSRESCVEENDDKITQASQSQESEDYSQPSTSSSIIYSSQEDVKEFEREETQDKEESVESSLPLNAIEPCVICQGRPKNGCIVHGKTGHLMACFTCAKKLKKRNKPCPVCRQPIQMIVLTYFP
HIF-2a block – HIF-2a inhibition; 786-0 RCC cells HIF-2a reporter, luciferase luminescence, overnight; inhibition, % at 18.8 µM; 360,000 compounds, 0.72% hits; AID 624352;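 active means inhibition of the luminescence signal of 40% or more relative to plate controls, in a single-dose primary screen at 18.75 µM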
Peg3 prom inh – reduces Peg3 promoter-driven luciferase expression in HeLa; HeLa PEG-Prom luciferase reporter, luminescence, overnight; inhibition, % at 20 µM; 360,000 compounds, 1.7% hits;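 active means inhibition of at least 50% at 20 µM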
CF NFkB block – cystic fibrosis NF-kB activation inhibition. inhibition, % at 5 µM. KKLEB NF-kB-GFP reporter, PAF-induced, GFP fluorescence overnight. 360,000 compounds, 0.86% hits;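 active means at least 50% inhibition at 5 µM, scaled per plate between neutral and stimulator controls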;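 further: PAF is a Pseudomonas aeruginosa culture filtrate used as stimulus; plate controls were PAF-stimulated DMSO wells for no effect and unstimulated DMSO wells for full effect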
KKLEB cytotox – counter-screen for CF NF-kB inhibitors: cytotoxicity | 360,000 compounds, 0.36% hits | activity change (cytotoxicity), % at 5 µM | KKLEB CF airway cells viability, ATPlite luminescence, overnight; active compounds read low; cells stimulated with P. aeruginosa culture filtrate;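 active means corrected activity change at or below -50% at 5 µM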
Mdm2-MdmX conf – human Mdm2/MdmX binding inhibition, confirmed. inhibition, % at 8 µM. shares compounds with Mdm2 MdmX PPI. luminescent assay. 10,000 compounds, 55% hits. AID 489028; in the data active means inhibition above about 40%
Full FLuc ctr – full-length luciferase inhibition in Mdm2/MdmX counter-screen; AID 504607; SaOS-2 full-length luciferase counterscreen, luminescence; shares compounds with Mdm2 MdmX PPI; 6,200 compounds, 77% hits; inhibition, % at 8 µM;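 active means mean inhibition at 8 µM reaching about 37%, which flags the compound as non-specific, limit read from the data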;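 further: p53-null SaOS-2 cells with luciferase driven by a doxycycline-inducible promoter; compound on cells about two nights before reading with doxycycline added after day one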
An asterisk follows results filed as active; x = no result shown. An excerpt weighted towards active compounds, which were near 4.6% of everything screened.

SMILES	ABHD5 PLIN5 PPI	Mdm2 MdmX PPI	HIF-2a block	Peg3 prom inh	CF NFkB block	KKLEB cytotox	Mdm2-MdmX conf	Full FLuc ctr
CC(=O)n1cc([C@@H]2C=C(C(=O)NCc3ccccc3)O[C@H](OCc3ccc(CO)cc3)C2)c2ccccc21	3.6	9.3	7.9	37.5	-21.9	1.8	x	x
COc1ccc(N2CCN(C(=O)COC(=O)c3ccc(-n4nc(C)cc4C)cc3)CC2)cc1	-0.8	-2.5	10.1	16.1	-0.7	4.1	x	x
Cc1ccc(-c2nc(-c3ccccn3)no2)cc1[N+](=O)[O-]	-2.9	-9.7	-68.1	-68.2	-17.7	-1.6	x	x
Cc1ccc(-c2nn(-c3ccccc3)cc2NC(=O)CCl)cc1	-2.6	65.9*	-76.3	105.1*	25.2	-34.5	7.3	x
Cc1nc(N)c(C#N)c(-c2cccnc2)c1C	-5.9	51.1*	15.3	12.0	48.9	-5.2	28.1	x
CCOc1ccc(NC(=O)c2ccncc2)cc1	2.2	-4.6	-32.6	-50.0	5.5	-1.1	x	x
CN(C)c1ccc(CNCCC(Cc2ccccc2)c2ccco2)cc1 (configuration not stated)	12.4	52.3*	5.2	50.1*	-17.3	0.0	30.0	x
Cc1nnc(N2CCCC(C(=O)NCc3ccccc3F)C2)c2nn(-c3ccccc3)c(C)c12 (configuration not stated)	-5.0	68.5*	17.1	14.9	-16.2	1.3	29.8	x
CCc1sc(C(=O)N2CCc3cc(OC)c(OC)cc3C2CC(=O)O)cc1C (configuration not stated)	-0.4	-5.4	1.3	10.9	-11.2	1.1	x	x
Cc1ccc(-c2sc(-c3ccccc3)nc2CC(=O)Nc2ccccc2F)cc1	-13.0	52.3*	-1.3	5.7	3.1	2.7	8.8	x
C=CCOc1ccc(C(=O)Nc2ccccc2C(=O)NCc2cccnc2)cc1	8.4	57.7*	-21.1	0.7	17.2	-14.3	55.2*	60.8*
CSc1nc(-c2ccc(Cl)cc2)nc(N)c1C#N	-6.0	66.9*	11.0	18.4	-10.2	-10.6	44.0*	73.0*
COC(=O)C1=C(C(=O)OC)[C@@H]2N(Cc3ccccc3)c3ccccc3[C@@]23C[C@@H](C(=O)OC)N(C(=O)c2cccs2)C3=N1	-4.7	59.7*	-0.5	81.4*	38.1	-15.5	21.1	x
Cc1cc([N+](=O)[O-])ccc1NC(=O)CN1CCN(Cc2ccccc2)CC1	-3.8	22.0	13.2	7.4	-8.5	12.2	x	x
Cc1cc(C)nc(SCc2ccc(C(=O)N/N=C/c3ccc(C(=O)O)cc3)cc2)n1	7.9	3.9	20.4	-19.2	-1.3	-3.9	x	x
CCCn1c(N2CCN(CC(=O)c3c(C)n(C)c4ccc(OC)cc34)CC2)nc2c1c(=O)[nH]c(=O)n2C	5.4	54.8*	13.8	12.1	8.6	-10.0	22.1	x
CC(=O)n1cc([C@H]2C=C(C(=O)Nc3ccccc3)O[C@@H](OCc3ccc(CO)cc3)C2)c2ccccc21	2.3	73.0*	-0.5	46.0	3.8	4.6	39.7	70.5*
N#CC1(NC(=O)CN2C(=O)c3ccccc3C2=O)CCCCC1	8.5	-24.8	17.8	5.2	-3.1	8.5	x	x
CC(C)NC(=O)C1(C)CSCC(=O)N1CCCn1ccnc1 (configuration not stated)	-5.1	x	5.3	x	x	x	x	x
O=C(COc1ccccc1[N+](=O)[O-])Nc1ccc(NC(=O)c2cc3ccccc3o2)cc1	3.2	54.2*	0.4	11.3	24.7	-24.2	30.9	71.0*
CC(=O)Nc1nonc1-c1nc2ccccc2n1CCC(C)C	-4.2	55.7*	15.9	16.6	32.9	-14.9	49.7*	44.8*
COc1cc(C(=O)NCCNc2nc3ccc(C)cc3cc2C#N)cc(OC)c1OC	0.7	2.5	-15.2	6.9	-7.6	-3.2	x	x
CC1(C)Cc2c(c(N3CCOCC3)nc3sc4c(NCC5CCCO5)nnnc4c23)CS1 (configuration not stated)	3.6	70.4*	14.0	28.6	34.6	-9.7	51.8*	69.2*
O=C1NC(=S)N/C1=C/c1cccc([N+](=O)[O-])c1	6.2	10.4	-10.9	-6.2	14.4	-4.5	x	x
O=C(c1ccc(Cl)c(Cl)c1)N1CCC(=O)N([C@H](COCc2ccccc2)Cc2ccccc2)CC1	1.9	x	1.1	x	x	x	x	x
